Test results from PubChem BioAssay (EPA / NIEHS).
Results filed as inconclusive are left out. Activity calls are given as the source filed them. How the source made its calls: active means hit-call score of the fitted dose curve at least 0.9, where 1 is the maximum; inconclusive means response in the unintended direction; inactive means score below 0.9.

Legend:
[1] = target: human Elastase, ELANE (gene 1991) (UniProt P08246); assay: NVS_ENZ_hElastase: NovaScreen (NVS) Enzymatic Assay for human Elastase (AID 2283153)
Sequence of human Elastase, ELANE (gene 1991) (P08246 whole entry, looked up): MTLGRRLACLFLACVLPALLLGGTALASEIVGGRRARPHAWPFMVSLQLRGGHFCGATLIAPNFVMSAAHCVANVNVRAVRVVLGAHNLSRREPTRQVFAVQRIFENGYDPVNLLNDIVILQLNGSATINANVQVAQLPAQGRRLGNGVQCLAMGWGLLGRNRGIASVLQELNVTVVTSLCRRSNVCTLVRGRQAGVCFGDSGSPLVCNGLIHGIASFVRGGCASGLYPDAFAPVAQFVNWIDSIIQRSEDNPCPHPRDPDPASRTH
How it was run: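 Concentration-response to 50 uM max, run singly for chemicals passing a threshold (e.g., 30% inhibition) in a duplicate 25 uM single-point screen. Neutrophil-derived human elastase, absorbance read-out of enzyme activity at 1.5 h; DMSO baseline.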

[2] = target: human Matrix Metalloproteinase-2 (MMP2), MMP2 (gene 4313) (UniProt P08253); assay: NVS_ENZ_hMMP2: NovaScreen (NVS) Enzymatic Assay for human Matrix Metalloproteinase-2 (MMP2) (AID 2283184)
Sequence of human Matrix Metalloproteinase-2 (MMP2), MMP2 (gene 4313) (P08253 whole entry, looked up): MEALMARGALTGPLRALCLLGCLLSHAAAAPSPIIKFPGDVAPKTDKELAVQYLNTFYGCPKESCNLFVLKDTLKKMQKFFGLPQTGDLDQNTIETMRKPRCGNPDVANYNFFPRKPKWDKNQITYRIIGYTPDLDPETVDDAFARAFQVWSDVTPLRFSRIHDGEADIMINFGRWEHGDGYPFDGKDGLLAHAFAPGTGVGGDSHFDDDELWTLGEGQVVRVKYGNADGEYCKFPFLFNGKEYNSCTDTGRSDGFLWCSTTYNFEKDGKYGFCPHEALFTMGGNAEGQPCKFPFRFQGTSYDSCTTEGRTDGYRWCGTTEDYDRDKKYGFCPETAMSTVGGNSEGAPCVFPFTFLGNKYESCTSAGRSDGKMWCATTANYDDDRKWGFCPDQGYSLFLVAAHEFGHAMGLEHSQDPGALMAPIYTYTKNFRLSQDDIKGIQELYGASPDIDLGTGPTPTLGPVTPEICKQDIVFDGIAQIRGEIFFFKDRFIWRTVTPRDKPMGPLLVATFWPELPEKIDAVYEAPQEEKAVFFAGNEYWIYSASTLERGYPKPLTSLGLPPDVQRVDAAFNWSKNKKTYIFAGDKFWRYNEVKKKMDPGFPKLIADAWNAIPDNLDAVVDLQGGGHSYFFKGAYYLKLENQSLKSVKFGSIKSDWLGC
How it was run: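 Compounds first screened in duplicate at a single 25 uM, with actives followed up in concentration series. Recombinant human MMP2 cleaves a fluorogenic substrate; fluorescence taken at 1 h, inhibition fitted relative to DMSO.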

[3] = target: Glycogen synthase kinase-3 beta (Homo sapiens) (UniProt P49841); assay: NVS_ENZ_hGSK3b: NovaScreen (NVS) Enzymatic Assay for human Glycogen Synthase Kinase-3 beta (GSK3b) (AID 2283165)
Sequence of Glycogen synthase kinase-3 beta (Homo sapiens) (P49841 whole entry, looked up): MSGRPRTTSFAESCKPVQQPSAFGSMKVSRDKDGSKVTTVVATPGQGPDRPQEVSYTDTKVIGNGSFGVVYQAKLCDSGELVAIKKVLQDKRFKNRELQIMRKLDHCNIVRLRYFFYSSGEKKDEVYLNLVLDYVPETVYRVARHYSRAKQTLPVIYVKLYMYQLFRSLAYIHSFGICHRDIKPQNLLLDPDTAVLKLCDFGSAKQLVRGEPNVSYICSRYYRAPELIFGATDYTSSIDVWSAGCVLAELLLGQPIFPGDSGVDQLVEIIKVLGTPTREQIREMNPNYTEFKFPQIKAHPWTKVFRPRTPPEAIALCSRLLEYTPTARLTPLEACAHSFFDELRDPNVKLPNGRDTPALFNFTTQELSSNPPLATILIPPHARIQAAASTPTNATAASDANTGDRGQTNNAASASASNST
How it was run: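 Recombinant enzyme with specific fluorescent substrate, 1 h, product separated by electrophoretic mobility shift. Primary duplicate screen at 25 uM; actives (e.g. 30% inhibition) followed in singleton concentration-response to 50 uM. Signal loss fitted versus DMSO.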

[4] = target: Collagenase 3 (Homo sapiens) (UniProt P45452); assay: NVS_ENZ_hMMP13: NovaScreen (NVS) Enzymatic Assay for human Matrix Metalloproteinase-13 (MMP13) (AID 2283182)
How it was run: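 Recombinant MMP13 cleaving fluorescent substrate, cell-free, measured 1 h after dosing. Primary duplicate screen at 25 uM; actives tested in concentration-response up to 50 uM; loss of signal relative to DMSO.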

[5] = target: human Matrix Metalloproteinase-7 (MMP7), MMP7 (gene 4316) (UniProt P09237); assay: NVS_ENZ_hMMP7: NovaScreen (NVS) Enzymatic Assay for human Matrix Metalloproteinase-7 (MMP7) (AID 2283183)
Sequence of human Matrix Metalloproteinase-7 (MMP7), MMP7 (gene 4316) (P09237 whole entry, looked up): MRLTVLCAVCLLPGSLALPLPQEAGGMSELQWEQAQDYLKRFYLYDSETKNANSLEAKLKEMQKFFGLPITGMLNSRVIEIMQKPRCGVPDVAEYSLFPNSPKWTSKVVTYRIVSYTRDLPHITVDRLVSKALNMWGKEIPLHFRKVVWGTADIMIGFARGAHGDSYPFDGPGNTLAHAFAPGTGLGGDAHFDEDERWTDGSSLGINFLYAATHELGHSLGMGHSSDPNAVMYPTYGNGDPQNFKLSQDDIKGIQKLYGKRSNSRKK
How it was run: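 Compounds first tested at 25 uM in duplicate, then at up to 50 uM in concentration series if active. Protease activity measured by fluorescence intensity 1 h after dosing, with fitting relative to DMSO.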

[6] = target: human Matrix Metalloproteinase-3 (MMP3), MMP3 (gene 4314) (UniProt P08254); assay: NVS_ENZ_hMMP3: NovaScreen (NVS) Enzymatic Assay for human Matrix Metalloproteinase-3 (MMP3) (AID 2283185)
Sequence of human Matrix Metalloproteinase-3 (MMP3), MMP3 (gene 4314) (P08254 whole entry, looked up): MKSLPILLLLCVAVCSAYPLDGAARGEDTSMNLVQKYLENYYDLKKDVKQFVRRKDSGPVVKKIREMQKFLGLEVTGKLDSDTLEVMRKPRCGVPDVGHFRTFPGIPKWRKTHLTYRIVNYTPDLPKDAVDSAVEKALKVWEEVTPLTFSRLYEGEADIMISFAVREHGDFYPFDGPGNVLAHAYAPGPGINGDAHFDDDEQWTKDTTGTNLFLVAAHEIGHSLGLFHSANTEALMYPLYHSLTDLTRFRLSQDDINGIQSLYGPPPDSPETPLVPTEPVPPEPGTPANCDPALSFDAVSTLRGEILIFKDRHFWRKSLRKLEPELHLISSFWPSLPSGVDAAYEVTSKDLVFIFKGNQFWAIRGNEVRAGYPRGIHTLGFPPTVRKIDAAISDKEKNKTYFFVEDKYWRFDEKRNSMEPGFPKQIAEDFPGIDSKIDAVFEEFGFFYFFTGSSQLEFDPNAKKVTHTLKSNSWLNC
How it was run: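 Fluorescent substrate turnover by recombinant MMP3 read after 1 h, signal loss scored against DMSO. Compounds first run in duplicate at 25 uM single dose, then actives confirmed by concentration series.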

[7] = target: human Phosphodiesterase 5 (PDE5), PDE5A (gene 8654) (UniProt O76074); assay: NVS_ENZ_hPDE5: NovaScreen (NVS) Enzymatic Assay for human Phosphodiesterase 5 (PDE5) (AID 2283194)
How it was run: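 Screening began in duplicate at 25 uM, with actives taken into concentration-response. Enzyme activity of recombinant PDE5 toward its substrate was measured at 1 h by fluorescence mobility-shift detection, relative to DMSO controls.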

[8] = target: human Esterase Plasma (ES), BCHE (gene 590) (UniProt P06276); assay: NVS_ENZ_hES: NovaScreen (NVS) Enzymatic Assay for human Esterase Plasma (ES) (AID 2283157)
Sequence of human Esterase Plasma (ES), BCHE (gene 590) (P06276 whole entry, looked up): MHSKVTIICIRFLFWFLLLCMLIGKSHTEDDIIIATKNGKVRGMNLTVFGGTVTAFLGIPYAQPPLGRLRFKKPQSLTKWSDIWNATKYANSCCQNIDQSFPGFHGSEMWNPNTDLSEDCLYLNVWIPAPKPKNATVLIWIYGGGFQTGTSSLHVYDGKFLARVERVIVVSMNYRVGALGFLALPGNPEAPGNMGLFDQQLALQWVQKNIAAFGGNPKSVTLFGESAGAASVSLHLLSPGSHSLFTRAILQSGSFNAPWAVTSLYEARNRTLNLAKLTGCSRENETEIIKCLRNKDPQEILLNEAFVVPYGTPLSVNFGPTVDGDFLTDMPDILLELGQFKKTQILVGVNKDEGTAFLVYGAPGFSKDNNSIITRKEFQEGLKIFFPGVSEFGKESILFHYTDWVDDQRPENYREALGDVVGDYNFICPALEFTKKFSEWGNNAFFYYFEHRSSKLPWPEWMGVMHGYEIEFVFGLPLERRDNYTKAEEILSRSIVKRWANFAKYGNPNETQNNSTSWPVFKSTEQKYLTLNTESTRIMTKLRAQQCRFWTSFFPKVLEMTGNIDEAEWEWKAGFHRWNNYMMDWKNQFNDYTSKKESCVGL
How it was run: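 Human plasma-derived enzyme, cell-free, colorimetric readout at 0.25 h. Primary screen 25 uM in duplicate; hits (e.g. ≥30% inhibition) rerun singleton up to 50 uM. DMSO = negative control/baseline.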

[9] = target: human LYN Proto-Oncogene, Src family Tyrosine Kinase (LynA), LYN (gene 4067) (UniProt P07948); assay: NVS_ENZ_hLynA: NovaScreen (NVS) Enzymatic Assay for human LYN Proto-Oncogene, Src family Tyrosine Kinase (LynA) (AID 2283173)
How it was run: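 Recombinant kinase with fluorescent substrate; product separated from substrate by electrophoretic mobility shift and read 1 h after dosing. Duplicate screen at 25 uM, then concentration-response up to 50 uM; activity scored as signal loss against DMSO.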

[10] = target: cAMP-dependent protein kinase catalytic subunit alpha (Homo sapiens) (UniProt P17612); assay: NVS_ENZ_hPKA: NovaScreen (NVS) Enzymatic Assay for human Protein Kinase A (PKA) (AID 2283192)
How it was run: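 Cell-free kinase activity read by fluorescence after mobility-shift separation of substrate and product, 1 h post-dosing. Single-concentration duplicate screen (25 uM) preceded singleton concentration series (top 50 uM); loss of signal versus DMSO.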

[11] = target: human Matrix Metalloproteinase-9 (MMP9), MMP9 (gene 4318) (UniProt P14780); assay: NVS_ENZ_hMMP9: NovaScreen (NVS) Enzymatic Assay for human Matrix Metalloproteinase-9 (MMP9) (AID 2283190);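 further: cell-free recombinant MMP9 protease activity read by fluorescent substrate signal; active means inhibition seen as loss of fluorescence signal versus DMSO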
Sequence of human Matrix Metalloproteinase-9 (MMP9), MMP9 (gene 4318) (P14780 whole entry, looked up): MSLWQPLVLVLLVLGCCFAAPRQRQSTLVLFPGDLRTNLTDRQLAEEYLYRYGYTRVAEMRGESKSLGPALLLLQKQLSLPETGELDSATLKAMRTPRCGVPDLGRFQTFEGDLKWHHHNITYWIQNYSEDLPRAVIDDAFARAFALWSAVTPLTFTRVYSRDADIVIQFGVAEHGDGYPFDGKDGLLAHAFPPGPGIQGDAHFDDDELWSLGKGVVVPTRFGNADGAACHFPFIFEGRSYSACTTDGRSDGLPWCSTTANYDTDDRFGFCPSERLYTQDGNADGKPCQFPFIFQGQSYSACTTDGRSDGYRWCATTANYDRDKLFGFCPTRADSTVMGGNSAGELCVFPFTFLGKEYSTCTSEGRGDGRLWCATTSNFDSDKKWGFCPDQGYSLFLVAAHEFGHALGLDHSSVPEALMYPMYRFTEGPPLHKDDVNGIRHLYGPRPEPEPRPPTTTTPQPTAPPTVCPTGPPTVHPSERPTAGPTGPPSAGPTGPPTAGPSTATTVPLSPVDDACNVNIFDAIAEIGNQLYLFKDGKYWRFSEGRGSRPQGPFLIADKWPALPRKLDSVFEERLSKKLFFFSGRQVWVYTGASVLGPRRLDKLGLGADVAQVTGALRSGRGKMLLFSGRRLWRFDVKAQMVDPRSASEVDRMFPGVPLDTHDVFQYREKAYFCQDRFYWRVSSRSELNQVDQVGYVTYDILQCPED
How it was run: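 Cell-free fluorescence-intensity enzyme activity assay using extracted protein, read 1 h after dosing. Loss of signal versus DMSO baseline indicates inhibition; primary screen in duplicate at 25 uM, actives followed up in concentration series.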

[12] = target: human Janus Kinase 2 (Jak2), JAK2 (gene 3717) (UniProt O60674); assay: NVS_ENZ_hJak2: NovaScreen (NVS) Enzymatic Assay for human Janus Kinase 2 (Jak2) (AID 2283169)
Sequence of human Janus Kinase 2 (Jak2), JAK2 (gene 3717) (O60674 whole entry, looked up): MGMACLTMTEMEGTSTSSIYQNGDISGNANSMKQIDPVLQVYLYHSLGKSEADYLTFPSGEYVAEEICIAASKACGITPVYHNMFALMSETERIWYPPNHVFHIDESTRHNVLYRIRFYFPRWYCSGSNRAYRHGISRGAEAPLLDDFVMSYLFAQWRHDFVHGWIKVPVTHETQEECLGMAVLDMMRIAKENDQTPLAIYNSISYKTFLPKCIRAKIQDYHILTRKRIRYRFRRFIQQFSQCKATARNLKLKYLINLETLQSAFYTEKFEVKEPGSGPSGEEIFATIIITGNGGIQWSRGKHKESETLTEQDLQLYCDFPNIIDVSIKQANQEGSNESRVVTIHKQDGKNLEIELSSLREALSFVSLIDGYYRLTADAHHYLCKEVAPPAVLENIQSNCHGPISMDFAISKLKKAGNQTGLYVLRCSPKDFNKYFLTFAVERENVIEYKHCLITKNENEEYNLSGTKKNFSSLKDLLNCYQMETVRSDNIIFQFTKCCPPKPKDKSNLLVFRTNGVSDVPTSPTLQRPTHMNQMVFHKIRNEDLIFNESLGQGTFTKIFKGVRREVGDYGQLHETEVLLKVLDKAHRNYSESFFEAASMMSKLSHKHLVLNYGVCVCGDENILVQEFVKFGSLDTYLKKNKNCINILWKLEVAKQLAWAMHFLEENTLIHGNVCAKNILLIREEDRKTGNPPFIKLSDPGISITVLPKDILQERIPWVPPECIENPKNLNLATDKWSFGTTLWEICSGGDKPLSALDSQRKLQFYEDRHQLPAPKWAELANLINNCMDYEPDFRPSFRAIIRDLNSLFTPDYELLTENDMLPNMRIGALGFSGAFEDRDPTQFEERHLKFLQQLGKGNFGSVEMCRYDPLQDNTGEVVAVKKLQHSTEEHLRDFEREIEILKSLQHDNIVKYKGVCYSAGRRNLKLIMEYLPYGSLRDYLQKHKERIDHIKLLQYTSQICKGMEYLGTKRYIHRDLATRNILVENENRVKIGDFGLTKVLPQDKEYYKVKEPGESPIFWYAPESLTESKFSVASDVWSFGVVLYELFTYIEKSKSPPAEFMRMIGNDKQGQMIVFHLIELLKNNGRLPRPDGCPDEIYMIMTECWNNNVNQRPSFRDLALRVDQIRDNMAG
How it was run: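 Single-point duplicate screen at 25 uM, with hits run in concentration series to a 50 uM top dose. Substrate-product separation by mobility shift with fluorescence detection, 1 h post-dosing; DMSO baseline.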

[13] = target: Mitogen-activated protein kinase 3 (Homo sapiens) (UniProt P27361); assay: NVS_ENZ_hMAPK3: NovaScreen (NVS) Enzymatic Assay for human Mitogen-Activated Protein Kinase 3 (MAPK 3) (AID 2283177)
Sequence of Mitogen-activated protein kinase 3 (Homo sapiens) (P27361 whole entry, looked up): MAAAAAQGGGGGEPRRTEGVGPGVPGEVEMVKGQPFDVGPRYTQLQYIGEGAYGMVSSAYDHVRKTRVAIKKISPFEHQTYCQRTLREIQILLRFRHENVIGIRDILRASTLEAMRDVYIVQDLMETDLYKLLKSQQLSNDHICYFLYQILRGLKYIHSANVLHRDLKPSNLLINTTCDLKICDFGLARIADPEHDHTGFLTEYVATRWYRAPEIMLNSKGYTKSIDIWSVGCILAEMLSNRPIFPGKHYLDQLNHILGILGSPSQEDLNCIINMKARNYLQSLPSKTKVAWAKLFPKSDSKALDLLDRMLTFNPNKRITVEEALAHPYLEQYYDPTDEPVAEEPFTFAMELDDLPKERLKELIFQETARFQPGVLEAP
How it was run: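 Chemicals were first tested in duplicate at 25 uM, with hits re-run as concentration series (max 50 uM). Recombinant enzyme activity, measured 1 h post-dose in a cell-free format, was read by fluorescence/mobility shift relative to DMSO.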

[14] = target: human Mitogen- and Stress-activated Protein Kinase-1 (Msk1), RPS6KA5 (gene 9252) (UniProt O75582); assay: NVS_ENZ_hMsk1: NovaScreen (NVS) Enzymatic Assay for human Mitogen- and Stress-activated Protein Kinase-1 (Msk1) (AID 2283187)
How it was run: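 Chemicals first run in duplicate at 25 uM, with actives followed up in singleton concentration series to 50 uM maximum. Enzyme activity came from substrate/product mobility-shift separation with fluorescence detection after 1 h incubation of the recombinant protein.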

[15] = target: human c-Jun N-terminal Kinases (JNK2), MAPK9 (gene 5601) (UniProt P45984); assay: NVS_ENZ_hJNK2: NovaScreen (NVS) Enzymatic Assay for human c-Jun N-terminal Kinases (JNK2) (AID 2283171)
How it was run: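 Chemicals first tested in duplicate at 25 uM, then in singleton concentration series up to 50 uM, against extracted JNK2 enzyme. Activity loss read by fluorescence with mobility-shift separation 1 h post-dose; DMSO baseline.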

[16] = target: human Insulin Receptor (InsR), INSR (gene 3643) (UniProt P06213); assay: NVS_ENZ_hInsR: NovaScreen (NVS) Enzymatic Assay for human Insulin Receptor (InsR) (AID 2283168)
How it was run: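 Cell-free enzyme assay read 1 h post-dose by fluorescence after substrate/product mobility-shift separation. Duplicate 25 uM primary screen, then singleton concentration-response up to 50 uM for compounds passing threshold; loss of signal vs DMSO.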

Cc1cc(Cc2ccc(N)c(C)c2)ccc1N was tested, and the outcome [1] was “inactive” and the outcome [2] was “inactive”.

With CCc1cc(C2=C(C(=O)O)N(c3ccccc3C(F)(F)F)S(=O)(=O)c3ccccc32)cc2c1OCO2 the AC50 [1] was 8.94 µM (active), the outcome [3] was “inactive” and the AC50 [4] was 29.6 µM (active). The outcome [5] was “inactive”, the AC50 [6] was 25 µM (active) and the outcome [7] was “inactive”.

CSc1ccc(Oc2ccc(S(N)(=O)=O)cc2CN(C)C)cc1C was tested, and the AC50 [8] was 0.108 µM (active) and the AC50 [2] was 9.97 µM (active).

For C=CCc1ccc(OC)c(OC)c1, the outcome [3] was “inactive”.

For O=C(N[C@@H](c1ccccc1)[C@@H]1CCCCN1)c1cccc(C(F)(F)F)c1Cl, the AC50 [8] was 20.8 µM (active), the outcome [9] was “inactive” and the outcome [10] was “inactive”.

CCC(C)N(C)C(=O)c1cc2ccccc2c(-c2ccccc2Cl)n1 (stereo unspecified) was tested, and the AC50 [8] was 9.91 µM (active).

With Cn1cnc2c1c(=O)[nH]c(=O)n2C the outcome [8] was “inactive”, the outcome [4] was “inactive” and the outcome [2] was “inactive”. The outcome [11] was “inactive”.

OCC(O)CO was tested, and the outcome [11] was “inactive”.

CC(C)(C)c1ccccc1 was tested, and the AC50 [4] was 19.4 µM (active) and the outcome [10] was “inactive”.

In the case of O=C1NC(=O)C(c2ccccc2)(c2ccccc2)N1, the outcome [12] is reported as “inactive” and the outcome [9] is reported as “inactive”.

For Nc1nc(=S)c2[nH]cnc2[nH]1, the outcome [3] was “inactive”, the AC50 [4] was 27.1 µM (active) and the outcome [5] was “inactive”. The AC50 [2] was 18.8 µM (active) and the AC50 [11] was 39.2 µM (active).

With C/C=C/c1ccc(OC)cc1 the outcome [3] was “inactive”.

With O=C1CCCCC1 the outcome [13] was “inactive”.

For CC(C)c1cccc(C(C)C)c1NC(=O)NS(=O)(=O)c1cc(C(C)(C)O)co1, the outcome [3] was “inactive”.

With NC(=Nc1ccccc1)Nc1ccccc1 the outcome [13] was “inactive”.

In the case of O=C(O)c1cccnc1, the outcome [13] is reported as “inactive”.

In the case of O=C(Oc1ccccc1)c1cccc(C(=O)Oc2ccccc2)c1, the outcome [3] is reported as “inactive”, the outcome [12] is reported as “inactive” and the outcome [10] is reported as “inactive”.

S=c1[nH]c2ccccc2s1 was tested, and the outcome [3] was “inactive”, the outcome [14] was “inactive” and the outcome [10] was “inactive”.

O=Cc1ccccc1C=O was tested, and the AC50 [6] was 6.96 µM (active).

For NC1CCCCC1, the outcome [3] was “inactive”.

O=C1OC(c2ccc(O)cc2)(c2ccc(O)cc2)c2ccccc21 was tested, and the outcome [3] was “inactive”.

With Oc1ccc(O)cc1 the outcome [3] was “inactive”.

With c1ccc2occc2c1 the outcome [3] was “inactive”, the outcome [2] was “inactive” and the outcome [11] was “inactive”.

In the case of CCCCCCCCCCCCCCCCO, the outcome [12] is reported as “inactive” and the outcome [15] is reported as “inactive”.

For COC(=O)CCCC(=O)OC, the outcome [3] was “inactive”.

With CC(=O)CC(c1ccccc1)c1c(O)c2ccccc2oc1=O (stereo unspecified) the outcome [10] was “inactive”.

O=NO was tested, and the outcome [3] was “inactive”.

For O=C(O)c1[nH]n(-c2ccc(S(=O)(=O)O)cc2)c(=O)c1N=Nc1ccc(S(=O)(=O)O)cc1, the AC50 [4] was 23.6 µM (active), the AC50 [5] was 12.3 µM (active) and the AC50 [6] was 23.6 µM (active).

In the case of C=CCCCCCCCCCCCC, the outcome [13] is reported as “inactive”.

With CC(C)NCC(O)c1ccc(O)c(O)c1 (stereo unspecified) the outcome [12] was “inactive”.

NC=O was tested, and the outcome [13] was “inactive”.

With CCOCCOCCO the outcome [3] was “inactive”.

With CC(N)=O the outcome [16] was “inactive” and the outcome [7] was “inactive”.

Oc1ccccc1O was tested, and the outcome [7] was “inactive”.

With CC(C)COC(=O)CCCCC(=O)OCC(C)C the outcome [12] was “inactive”.

In the case of C/C=C/C=C/C(=O)O, the AC50 [11] is reported as 1.24 µM (active).

In the case of CC1(C)C(=O)NC(=O)N1CO, the outcome [3] is reported as “inactive” and the outcome [7] is reported as “inactive”.
